# Measured values as given in the supplement of paper PMC8728848.
# Only a selection was taken, and the strongest signals are over-represented in it overall.
# B1: DCAL1 (Homo sapiens), Q8IZS7 (protein)
# chain: MVSNFFHVIQVFEKSATLISKTEHIGFVIYSWRKSTTHLGSRRKFAISIYLSEVSLQKYDCPFSGTSFVVFSLFLICAMAGDVVYADIKTVRTSPLELAFPLQRSVSFNFSTVHKSCPAKDWKVHKGKCYWIAETKKSWNKSQNDCAINNSYLMVIQDITAMVRFNI
# B2: CVN (Nostoc ellipsosporum), P81180 (protein)
# chain: LGKFSQTCYNSAIQGSVLTSTCERTNGGYNTSSIDLNSVIENVDGSLKWQPSNFIETCRNTQLAGSSELAAECKTRAQQFVSTKINLDDHIANIDGTLKYE
# Tests used:
# Assay in all cases: glycan array binding signal (z-score within array); higher = stronger binding
# Details in all cases: glycan notation: IUPAC condensed, linker removed
# [1] = target: Fuc(a1-2)[Gal(a1-3)]Gal(b1-4)GlcNAc
# Procedure, shortened: (§1)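 Negative Z-scores can be read as non-binding. The Z-score is calculated within each array and then averaged across arrays of one protein sequence at different concentrations or buffers and across linkers. Arrays, 3228 in all, were curated from the Consortium for Functional Glycomics database and kept only where the protein sequence was available.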
# [2] = target: Fuc(a1-2)[GalNAc(a1-4)]Gal(b1-4)GlcNAc
# Procedure, shortened: as §1
# Gal(b1-3)GalNAc = target: Gal(b1-3)GalNAc
# Procedure, shortened: as §1
# [3] = target: Gal(b1-3)GalNAc(b1-3)Gal(a1-4)Gal(b1-4)Glc
# Procedure, shortened: as §1
# [4] = target: Gal(b1-3)GlcNAc(b1-3)Gal(b1-4)Glc
# Procedure, shortened: as §1
# Gal(b1-4)Glc6S = target: Gal(b1-4)Glc6S
# Procedure, shortened: as §1
# [5] = target: Gal(b1-4)GlcNAc(b1-3)Gal(b1-4)Glc
# Procedure, shortened: as §1
# Gal3S(b1-4)Glc = target: Gal3S(b1-4)Glc
# Procedure, shortened: as §1
# Gal3S6S(b1-4)GlcNAc6S = target: Gal3S6S(b1-4)GlcNAc6S
# Procedure, shortened: as §1
# GalNAc(a1-3)Gal = target: GalNAc(a1-3)Gal
# Procedure, shortened: as §1
# Glc(a1-6)Glc(a1-6)Glc = target: Glc(a1-6)Glc(a1-6)Glc
# Procedure, shortened: as §1
# [6] = target: GlcNAc(b1-2)Gal(b1-3)GalNAc
# Procedure, shortened: as §1
# [7] = target: Man(a1-2)Man(a1-2)Man(a1-6)[Man(a1-3)]Man
# Procedure, shortened: as §1
# [8] = target: Man(a1-2)Man(a1-3)[Man(a1-2)Man(a1-6)]Man(a1-6)[Man(a1-2)Man(a1-2)Man(a1-3)]Man(b1-4)GlcNAc(b1-4)GlcNAc
# Procedure, shortened: as §1
# Man(a1-3)[Man(a1-6)]Man = target: Man(a1-3)[Man(a1-6)]Man
# Procedure, shortened: as §1
# [9] = target: Neu5Ac(a2-3)Gal(b1-3)GlcNAc
# Procedure, shortened: as §1
# Neu5Ac(a2-3)Gal(b1-4)Glc = target: Neu5Ac(a2-3)Gal(b1-4)Glc
# Procedure, shortened: as §1
# [10] = target: Neu5Ac(a2-3)Gal(b1-4)GlcNAc6S
# Procedure, shortened: as §1
# [11] = target: Neu5Ac(a2-6)Gal(b1-4)GlcNAc(b1-3)Gal(b1-4)GlcNAc
# Procedure, shortened: as §1
# Neu5Ac(a2-6)GalNAc = target: Neu5Ac(a2-6)GalNAc
# Procedure, shortened: as §1
# [12] = target: Fuc(a1-2)[Gal(a1-3)]Gal(b1-4)GlcNAc(b1-2)Man(a1-3)[Fuc(a1-2)[Gal(a1-3)]Gal(b1-4)GlcNAc(b1-2)Man(a1-6)]Man(b1-4)GlcNAc(b1-4)GlcNAc
# Procedure, shortened: as §1
# [13] = target: Fuc(a1-2)[Gal(a1-3)]Gal(b1-4)[Fuc(a1-3)]Glc
# Procedure, shortened: as §1
# [14] = target: Fuc(a1-2)[GalNAc(a1-3)]Gal(b1-4)[Fuc(a1-3)]GlcNAc(b1-3)GalNAc
# Procedure, shortened: as §1
# Fuc(a1-3)GlcNAc = target: Fuc(a1-3)GlcNAc
# Procedure, shortened: as §1
# [15] = target: Gal(b1-3)GlcNAc(b1-3)Gal(b1-4)GlcNAc(b1-6)[Gal(b1-3)GlcNAc(b1-3)]Gal(b1-4)Glc
# Procedure, shortened: as §1
# [16] = target: Gal(b1-4)GlcNAc(b1-2)[Gal(b1-4)GlcNAc(b1-4)]Man(a1-3)[Gal(b1-4)GlcNAc(b1-2)[Gal(b1-4)GlcNAc(b1-6)]Man(a1-6)]Man(b1-4)GlcNAc(b1-4)GlcNAc
# Procedure, shortened: as §1
# [17] = target: Gal(b1-4)GlcNAc(b1-3)[Gal(b1-4)GlcNAc(b1-6)]GalNAc
# Procedure, shortened: as §1
# [18] = target: Gal(b1-4)GlcNAc(b1-3)[GlcNAc(b1-6)]Gal(b1-4)GlcNAc
# Procedure, shortened: as §1
# GalNAc(b1-3)GalNAc = target: GalNAc(b1-3)GalNAc
# Procedure, shortened: as §1
# [19] = target: GlcNAc(a1-4)Gal(b1-4)GlcNAc(b1-3)Gal(b1-4)GlcNAc
# Procedure, shortened: as §1
# [20] = target: GlcNAc(b1-2)[GlcNAc(b1-4)]Man(a1-3)[GlcNAc(b1-2)Man(a1-6)]Man(b1-4)GlcNAc(b1-4)GlcNAc
# Procedure, shortened: as §1
# [21] = target: GlcNAc(b1-2)[GlcNAc(b1-6)]Man(a1-6)[GlcNAc(b1-2)Man(a1-3)]Man(b1-4)GlcNAc(b1-4)GlcNAc
# Procedure, shortened: as §1
# GlcNAc(b1-4)GlcNAc = target: GlcNAc(b1-4)GlcNAc
# Procedure, shortened: as §1
# [22] = target: GlcNAc(b1-4)GlcNAc(b1-4)GlcNAc(b1-4)GlcNAc(b1-4)GlcNAc(b1-4)GlcNAc
# Procedure, shortened: as §1
# [23] = target: GlcNAc(b1-6)Gal(b1-4)GlcNAc
# Procedure, shortened: as §1
# [24] = target: GlcNAc6S(b1-3)Gal(b1-4)GlcNAc
# Procedure, shortened: as §1
# Kdn(a2-3)Gal(b1-4)Glc = target: Kdn(a2-3)Gal(b1-4)Glc
# Procedure, shortened: as §1
# [25] = target: Man(a1-2)Man(a1-2)Man(a1-3)Man
# Procedure, shortened: as §1
# [26] = target: Man(a1-2)Man(a1-3)[Man(a1-2)Man(a1-6)]Man(a1-6)[Man(a1-2)Man(a1-2)Man(a1-3)]Man
# Procedure, shortened: as §1
# [27] = target: Man(a1-2)Man(a1-3)[Man(a1-6)]Man(a1-6)[Man(a1-2)Man(a1-3)]Man(b1-4)GlcNAc(b1-4)GlcNAc
# Procedure, shortened: as §1
# [28] = target: Man(a1-2)Man(a1-6)[Man(a1-3)]Man(a1-6)[Man(a1-2)Man(a1-2)Man(a1-3)]Man
# Procedure, shortened: as §1
# [29] = target: Man(a1-2)Man(a1-6)[Man(a1-3)]Man(a1-6)[Man(a1-2)Man(a1-2)Man(a1-3)]Man(b1-4)GlcNAc(b1-4)GlcNAc
# Procedure, shortened: as §1
# [30] = target: Man(a1-3)[Man(a1-6)]Man(a1-6)[Man(a1-2)Man(a1-3)]Man(b1-4)GlcNAc(b1-4)GlcNAc
# Procedure, shortened: as §1
# [31] = target: Neu5Ac(a2-3)Gal(b1-3)GlcNAc6S
# Procedure, shortened: as §1
# [32] = target: Neu5Ac(a2-3)Gal(b1-4)GlcNAc(b1-3)Gal(b1-4)GlcNAc
# Procedure, shortened: as §1
# [33] = target: Neu5Ac(a2-3)Gal(b1-4)[Fuc(a1-3)]GlcNAc
# Procedure, shortened: as §1
# Neu5Ac(a2-3)GalNAc = target: Neu5Ac(a2-3)GalNAc
# Procedure, shortened: as §1
binder,measurement,setting,value
B1,glycan array binding signal (z-score),[1],-0.172
same,glycan array binding signal (z-score),[2],-0.139
same,glycan array binding signal (z-score),Gal(b1-3)GalNAc,-0.214
same,glycan array binding signal (z-score),[3],-0.25
same,glycan array binding signal (z-score),[4],-0.181
same,glycan array binding signal (z-score),Gal(b1-4)Glc6S,-0.212
same,glycan array binding signal (z-score),[5],1.75
same,glycan array binding signal (z-score),Gal3S(b1-4)Glc,-0.249
same,glycan array binding signal (z-score),Gal3S6S(b1-4)GlcNAc6S,1.34
same,glycan array binding signal (z-score),GalNAc(a1-3)Gal,-0.202
same,glycan array binding signal (z-score),Glc(a1-6)Glc(a1-6)Glc,-0.234
same,glycan array binding signal (z-score),[6],-0.121
same,glycan array binding signal (z-score),[7],-0.251
same,glycan array binding signal (z-score),[8],5.03
same,glycan array binding signal (z-score),Man(a1-3)[Man(a1-6)]Man,-0.223
same,glycan array binding signal (z-score),[9],-0.253
same,glycan array binding signal (z-score),Neu5Ac(a2-3)Gal(b1-4)Glc,-0.211
same,glycan array binding signal (z-score),[10],-0.184
same,glycan array binding signal (z-score),[11],-0.203
same,glycan array binding signal (z-score),Neu5Ac(a2-6)GalNAc,0.533
B2,glycan array binding signal (z-score),[12],0.048
same,glycan array binding signal (z-score),[13],-0.107
same,glycan array binding signal (z-score),[14],0.522
same,glycan array binding signal (z-score),Fuc(a1-3)GlcNAc,-0.306
same,glycan array binding signal (z-score),[15],-0.301
same,glycan array binding signal (z-score),[16],5.21
same,glycan array binding signal (z-score),[17],-0.095
same,glycan array binding signal (z-score),[18],-0.306
same,glycan array binding signal (z-score),GalNAc(b1-3)GalNAc,-0.306
same,glycan array binding signal (z-score),[19],-0.203
same,glycan array binding signal (z-score),[20],0.024
same,glycan array binding signal (z-score),[21],-0.3
same,glycan array binding signal (z-score),GlcNAc(b1-4)GlcNAc,-0.301
same,glycan array binding signal (z-score),[22],-0.306
same,glycan array binding signal (z-score),[23],-0.302
same,glycan array binding signal (z-score),[24],-0.222
same,glycan array binding signal (z-score),Kdn(a2-3)Gal(b1-4)Glc,-0.296
same,glycan array binding signal (z-score),[25],5.16
same,glycan array binding signal (z-score),[7],5.83
same,glycan array binding signal (z-score),[26],7.15
same,glycan array binding signal (z-score),[8],5.21
same,glycan array binding signal (z-score),[27],5.58
same,glycan array binding signal (z-score),[28],7.23
same,glycan array binding signal (z-score),[29],6.39
same,glycan array binding signal (z-score),Man(a1-3)[Man(a1-6)]Man,-0.299
same,glycan array binding signal (z-score),[30],4.22
same,glycan array binding signal (z-score),[31],-0.304
same,glycan array binding signal (z-score),[32],-0.3
same,glycan array binding signal (z-score),[33],-0.268
same,glycan array binding signal (z-score),Neu5Ac(a2-3)GalNAc,-0.303
